We go through 21 molecules from PubChem BioAssay (EPA / NIEHS).

The term AC50 denotes the midpoint of the concentration-response curve, whichever way the signal moves.

Activity calls are given as the source filed them. Rule for the calls: active = hit-call score of the fitted dose curve at least 0.9, where 1 is the maximum; inactive = score below 0.9.

What all share (settings): mRNA level, 48 h; actives raise or lower the signal
Read-out in test [1]: Early growth response protein 1 (EGR1) transcription factor, EGR1 (gene 1958)
Nature of the test: LTEA_HepaRG_EGR1: Life Technologies and Expression Analysis (LTEA) Assay for Early growth response protein 1 (EGR1) transcription factor using HepaRG (AID 2283490). An outline of the steps:
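Differentiated HepaRG cells in serum-free induction medium exposed 48 hours, duplicate, to 8 half-log concentrations up to 100 uM in 0.5% DMSO. EGR1 mRNA measured by TaqMan qRT-PCR, normalized to ACTB, GAPDH, POLR2A; bidirectional fit versus DMSO.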

Read-out in test [2]: Cytochrome P450 3A7 (Homo sapiens) (UniProt P24462)
Nature of the test: LTEA_HepaRG_CYP3A7: Life Technologies and Expression Analysis (LTEA) Assay for CYP3A7 using HepaRG (AID 2283492). An outline of the steps:
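CYP3A7 transcript measured by qRT-PCR (ACTB, GAPDH, POLR2A normalization) after 48 h chemical exposure of HepaRG cells in duplicate. Eight half-log concentrations, maximum 100 uM, 0.5% DMSO vehicle; bidirectional curve fitting against DMSO baseline.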

Read-out in test [3]: Fatty Acid-Binding Protein 1 (FABP1), FABP1 (gene 2168)
Description: LTEA_HepaRG_FABP1: Life Technologies and Expression Analysis (LTEA) Assay for Fatty Acid-Binding Protein 1 (FABP1) using HepaRG (AID 2283494). An outline of the steps:
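Differentiated human HepaRG cells exposed 48 h in serum-free induction medium to eight half-log concentrations up to 100 uM (0.5% DMSO), duplicate. FABP1 mRNA by qRT-PCR, normalised to ACTB, GAPDH, POLR2A; bidirectional fitting against DMSO.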

Read-out in test [4]: Cytochrome P450 4A22 (Homo sapiens) (UniProt Q5TCH4)
Description: LTEA_HepaRG_CYP4A22: Life Technologies and Expression Analysis (LTEA) Assay for Cytochrome P450 4A22 (CYP4A22) using HepaRG (AID 2283495). The essentials:
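Gene expression measured by qRT-PCR against three housekeeping genes (ACTB, GAPDH, POLR2A), with gain or loss fitted relative to 0.5% DMSO vehicle. HepaRG cultures received 48 h chemical treatment, top concentration 100 uM, half-log steps, duplicate wells.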

Read-out in test [5]: Cytochrome P450 7A1 (Homo sapiens) (UniProt P22680)
Description: LTEA_HepaRG_CYP7A1: Life Technologies and Expression Analysis (LTEA) Assay for Cytochrome P450 7A1 (CYP7A1) using HepaRG (AID 2283496). An outline of the steps:
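Gene expression endpoint in human HepaRG liver cells treated for 48 h with test chemicals (up to 100 uM, 0.5% DMSO). Values come from bidirectional concentration-response fitting versus DMSO.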

Read-out in test [6]: Glutathione S-Transferase (GSTA2), GSTA2 (gene 2939)
Description: LTEA_HepaRG_GSTA2: Life Technologies and Expression Analysis (LTEA) Assay for Glutathione S-Transferase (GSTA2) using HepaRG (AID 2283497). An outline of the steps:
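Differentiated human HepaRG cells were exposed in duplicate for 48 h in serum-free induction medium, 8 points from 100 uM top in half-log steps, 0.5% DMSO. GSTA2 mRNA was measured by TaqMan qRT-PCR, normalized to ACTB, GAPDH and POLR2A; bidirectional fit versus DMSO.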

Read-out in test [7]: Glutamate-cysteine ligase catalytic (GCLC), GCLC (gene 2729)
Description: LTEA_HepaRG_GCLC: Life Technologies and Expression Analysis (LTEA) Assay for Glutamate-cysteine ligase catalytic (GCLC) using HepaRG (AID 2283498). An outline of the steps:
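Differentiated HepaRG cells exposed 48 h in serum-free induction medium, eight-point half-log series topping at 100 uM in 0.5% DMSO, duplicates. GCLC mRNA by qRT-PCR normalized to ACTB, GAPDH and POLR2A, fitted bidirectionally versus DMSO.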

Read-out in test [8]: growth arrest and DNA damage 45 (GADD45G), GADD45G (gene 10912)
Description: LTEA_HepaRG_GADD45G: Life Technologies and Expression Analysis (LTEA) Assay for growth arrest and DNA damage 45 (GADD45G) using HepaRG (AID 2283499). An outline of the steps:
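GADD45G transcript level by qRT-PCR (housekeeping-normalized: ACTB, GAPDH, POLR2A) after 48 h chemical treatment of a single HepaRG lot in serum-free induction medium; eight-point half-log series up to 100 uM in 0.5% DMSO, duplicates, up- or down-regulation scored.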

Read-out in test [9]: Ezrin (EZR), EZR (gene 7430)
Nature of the test: LTEA_HepaRG_EZR: Life Technologies and Expression Analysis (LTEA) Assay for Ezrin (EZR) using HepaRG (AID 2283491). An outline of the steps:
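Differentiated human HepaRG cells, 48 h after plating, were exposed in serum-free induction medium for 48 hours to eight half-log concentrations up to 100 uM in 0.5% DMSO. EZR mRNA was measured by TaqMan qRT-PCR, normalized to ACTB, GAPDH and POLR2A, and fitted bidirectionally against DMSO.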

Cytochrome P450 3A7 (Homo sapiens), sequence (P24462 whole entry, looked up): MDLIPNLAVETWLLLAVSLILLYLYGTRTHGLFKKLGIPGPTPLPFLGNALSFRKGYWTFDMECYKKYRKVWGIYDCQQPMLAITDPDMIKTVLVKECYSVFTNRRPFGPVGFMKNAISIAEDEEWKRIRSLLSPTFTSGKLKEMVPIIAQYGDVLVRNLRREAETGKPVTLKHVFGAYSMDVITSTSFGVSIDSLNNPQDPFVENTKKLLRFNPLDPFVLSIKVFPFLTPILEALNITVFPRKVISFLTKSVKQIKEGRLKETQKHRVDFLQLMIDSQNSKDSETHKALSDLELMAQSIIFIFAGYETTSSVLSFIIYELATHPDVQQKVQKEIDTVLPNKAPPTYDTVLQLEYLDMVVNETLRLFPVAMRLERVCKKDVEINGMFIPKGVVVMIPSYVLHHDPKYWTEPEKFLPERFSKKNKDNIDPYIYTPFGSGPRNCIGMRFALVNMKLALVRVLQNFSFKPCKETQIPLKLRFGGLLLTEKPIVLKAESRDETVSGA

As to `O=C(O)C(Cl)Cl`, the molecule was called inactive in test [1], in [2], in [3], in test [4], in test [5] and in test [6]. Moreover, the molecule was classed as inactive in test [7] and in test [8].
As to `O=P(Oc1ccccc1)(Oc1ccccc1)Oc1ccccc1`, the call in test [1], in [3], in test [4] and in test [5] was inactive. The AC50 is 12.6 µM (active) in test [2], 74.9 µM (active) in test [7] and 50 µM (active) in test [8].
On to `Cc1cccc(N)c1`, for which the call in [1], in test [9], in test [2], in [3], in test [7] and in test [8] was inactive.
For the molecule `OCC1CO1` (stereo not drawn), the outcome in [1], in test [2], in [3], in [4], in test [5] and in test [7] was inactive. For the same molecule, the result in [8] was inactive.
In the case of `Nc1ccc2ccccc2c1`, the molecule was classed as inactive in test [1], in test [2], in test [4], in test [5], in [7] and in test [8]. In test [3], the AC50 is 18.9 µM (active).
With `CCN(CC)c1ccccc1`, the molecule was classed as inactive in test [1], in test [9], in test [2], in test [3], in test [4] and in [5]. In addition, the molecule was classed as inactive in [6], in [7] and in test [8].
Regarding `c1ccc(OP(Oc2ccccc2)Oc2ccccc2)cc1`, the call in test [1], in [2], in test [3], in test [4], in [5] and in test [7] was inactive. Besides, in test [8], the molecule was called inactive.
Turning to `O=[N+]([O-])c1ccc(Cl)c(Cl)c1`, the molecule was classed as inactive in test [1], in [2], in [3], in test [4], in test [5] and in test [7]. Also, the outcome in test [8] was inactive.
Consider `ClC(Cl)c1ccccc1`, for which the molecule was called inactive in test [1], in [2], in test [3], in test [4], in [5] and in test [6]. Further, the result in [7] and in test [8] was inactive.
With `CCOC(=O)c1ccccc1C(=O)OCC`, the molecule was classed as inactive in test [1], in [2], in [3], in [4], in test [5] and in [7]. The outcome in test [8] was inactive.
In the case of `Cc1ccc(O)cc1C`, the molecule was called inactive in test [1], in test [9], in [3], in test [7] and in [8].
As for `O=P1(N(CCCl)CCCl)NCCCO1` (stereo not drawn), the call in test [1], in test [2], in test [3], in [4], in test [5] and in test [7] was inactive. For the same molecule, the outcome in [8] was inactive.
On to `CCCCN(CCCC)N=O`, for which the result in test [1], in test [2], in test [3], in [4], in test [5] and in test [7] was inactive. Further, the call in test [8] was inactive.
Regarding `CC(Cl)(Cl)C(=O)O`, the molecule was classed as inactive in test [1], in test [2], in test [3], in test [4], in test [5] and in [7]. For the same molecule, in test [8], the result was inactive.
As for `c1cc2c3c(cccc3c1)CC2`, the call in test [1], in test [2], in test [3], in test [4], in test [5] and in test [7] was inactive. The result in test [8] was inactive.
`CCCCc1ccccc1`: the call in test [1], in test [2], in test [3], in test [4], in test [5] and in [7] was inactive. Moreover, the outcome in test [8] was inactive.
As to `CC(Cc1ccc(OCC(=O)O)cc1)NCC(O)c1csc(C(F)(F)F)n1` (stereo not drawn), the result in [1], in [2], in test [3], in test [4], in test [5] and in test [7] was inactive. Moreover, in [8], the molecule was classed as inactive.
In the case of `CCOc1ccc(C(C)(C)COCc2cccc(Oc3ccccc3)c2)cc1`, the result in test [1], in test [3], in [4], in [7] and in test [8] was inactive. Moreover, the AC50 in test [2] is 1.64 µM (active); in [5] it was 26.8 µM (active).
Turning to `CCCN(CCC)c1c([N+](=O)[O-])cc(C(C)C)cc1[N+](=O)[O-]`, the molecule was called inactive in test [1], in [2], in [4], in test [7] and in test [8]. Besides, the AC50 is 9.92 µM (active) in test [3] and 50 µM (active) in test [5].
As to `CC(C)(C)OOC(C)(C)C`, the call in test [1], in test [2], in test [3], in [4], in test [5] and in test [7] was inactive. Also, the molecule was called inactive in test [8].
`c1ccc2c(c1)Nc1ccccc1S2`: the molecule was classed as inactive in [1], in test [2], in [4], in test [7] and in test [8]. Besides, the AC50 in test [3] was 50 µM (active); in [5], 20.2 µM (active).
